As usually defined, the inhibition is the drop in the measured response relative to a control, in per cent.

Structures are written as SMILES. Out of some 220,000 compounds screened, about 2,000 (0.91%) were called active. About 2% were inconclusive and are not listed. A selection follows. Entries with a potency or affinity are not part of this list. Unmarked numbers belong to inactive results. Cut-off read from the data, not from the text of the source: inconclusive = inhibition above about 80% without an active follow-up result; inactive = below that; test concentration not stated here.

Experimental findings from PubChem BioAssay AID1626 (SRMLSC, 2009) are described below.

This assay can be described thus: M. tuberculosis H37Rv growth inhibitors, H37Rv strain (AID 1626).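 Note: bacteria incubated seven days before Alamar blue readout; 0% = bacteria only wells and 100% = bacteria with antibiotic wells.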 The settings on record: hits give high values, concentration not given here.
For the molecule `CC1=C(C(=O)NC2CCC(C)CC2)C2(CCC(C)CC2)OC1=O` (configuration not stated), the inhibition is 3.77%. Next, `CCc1ccc(/C=C/C(=O)c2ccc(S(=O)(=O)N(C)C)cc2)cc1`: 6.7%; `COC(=O)C1C(=O)C(C(=O)/C=C/c2ccccc2)C(=O)CC1(C)C` (configuration not stated): -2.58%; `Cc1ccc(C(=O)C2C(=O)c3ccccc3C2=O)cc1`: 39.5%. Next, `O=C(c1ccccc1)C1C(=O)c2ccccc2C1=O`: -2.43%; `CCc1ccc(/C=C/C(=O)c2c(C)cc(C)[nH]c2=O)cc1`: 8.7%; `Cc1ccc(/C=C/C(=O)c2ccccc2O)cc1`: 11.9%. As for `CNc1nc(-c2ccc3c(c2)CCN3C(=O)c2ccccc2F)cs1`, the figure is 0.06%. As to `CC(C)(C)NC(=O)CN(C(=O)CSc1nnc(COc2ccccc2)o1)c1cccc(F)c1`, the inhibition is 4.71%. As for `CC(C)OP(=O)(OC(C)C)C(NCc1ccccc1)c1ccccc1` (configuration not stated), the figure is 4.8%. Next, `COC(=O)c1c(-c2ccccc2)noc1C`: -2.56%; `COc1ccc(/C=N/NC(=O)Nc2nonc2N)cc1`: -4.3%.

In the case of `OCCCNCc1cccc2ccccc12`, the inhibition is 3.9%.

For `O=C(Nc1ccccc1Cl)c1csc(-c2cccnc2)n1`, the inhibition is 2.6%. On to `Cc1[nH]c(C)c2c(=O)n(-c3ccccc3)ncc12`, for which the inhibition was 3.67%.

With `CCSc1cc(N2CCCC2)nc(-c2ccc(C)cc2)n1`, the inhibition was 3.04%. On to `CCCSc1cc(N2CCCC2)nc(-c2ccccc2)n1`, for which the inhibition is 6.61%. For the molecule `CC(C)(CC(=O)O)CC(=O)NNc1ncccc1C#N`, the inhibition is 9.47%. Next, `CCOc1ccc(/C=N/N(C)c2ccccc2)cc1OC`: 33.5%; `O=C(O)C1CCCCC1C(=O)Nc1ccc(F)c(F)c1` (configuration not stated): 0.5%. Next, `Cc1ccc(NC(=O)C2CCCCC2C(=O)O)cc1C` (configuration not stated): 1.55%; `COc1cc(/C=N/NC(N)=O)ccc1OCC(=O)N1C(C)CCCC1C` (configuration not stated): -1.38%; `O=C(c1ccccc1)c1cc2ccccc2o1`: 1.99%. Next, `Nc1nc(Nc2ccccc2)sc1C(=O)c1ccccc1`: 36.1%; `CN(C)/C=N/c1ncc(C(=O)c2ccccc2)s1`: -11.7%; `Cc1sc(N)c(C(=O)c2ccccc2)c1C`: -10.3%.

As for `COC(=O)CCCC1=CC2=C(c3ccccc3)C(=O)C(C)(OC(=O)C3CCCC3)C(=O)C2=CN1CCc1c[nH]c2ccccc12` (configuration not stated), the inhibition was 0.18%.

With `COc1ccc(-n2c(C)cc(C(=O)Cn3nnc4ccccc4c3=O)c2C)cc1`, the inhibition was -8.34%. Next, `Cc1ccc(CN(c2ccc(C(=O)N3CCc4ccccc4C3)cc2)S(C)(=O)=O)cc1`: 6.8%; `N#Cc1ccccc1Cn1cc(C(=O)c2cccs2)c2ccccc21`: 7.78%; `Nc1nc(Nc2cccc(F)c2)nc(NCCO)c1[N+](=O)[O-]`: 7.19%.

As to `CC1CCC(C(C)C)C(OC(=O)COC(=O)c2cccn2C)C1` (configuration not stated), the inhibition was -6.06%.

Regarding `CC1CCC(C(C)C)C(OC(=O)COC(=O)c2ccc(N)cc2)C1` (configuration not stated), the inhibition is 68.7%.

Turning to `CC1CCC(C(C)C)C(OC(=O)CSc2nccc(=O)[nH]2)C1` (configuration not stated), the inhibition is -8.76%. Next, `CC1CCC(C(C)C)C(OC(=O)COC(=O)c2ccccc2N)C1` (configuration not stated): 6.07%; `CC1CCC(C(C)C)C(OC(=O)COC(=O)c2ccc(=O)[nH]c2)C1` (configuration not stated): -0.66%; `CC1CCC(C(C)C)C(OC(=O)Cn2nnc3c(cnn3-c3ccccc3)c2=O)C1` (configuration not stated): 1.77%. As for `CCOc1ccc(CCNC(=O)Cn2cccc2C(=O)c2ccccc2C)cc1OCC`, the figure is 4.18%; as for `Cc1c(-c2n[nH]c(=S)n2-c2ccc(Br)cc2)nnn1-c1ccc(Cl)cc1`, 4.27%.

As for `CCOC(CNc1c([N+](=O)[O-])c(=O)n(C)c(=O)n1C)OCC`, the inhibition is 3.27%. As for `Cc1ccccc1NC(=O)OCc1cccnc1Sc1ccc(Cl)cc1`, the figure is 0.86%; as for `Cn1c(SCC(=O)O)nc2ccccc2c1=O`, 3.07%. As for `Cc1ccc(Sc2ccc(/C=C3/C(=O)NN(c4ccccc4)C3=O)o2)cc1`, the figure is 75.7%; as for `CN1C(=O)C(=Cc2ccc(Sc3ccccc3)o2)C(=O)N(C)C1=O`, 41%. For the molecule `CCCCc1nnc(NC(=O)CN2C(=O)c3ccccc3C2=O)s1`, the inhibition is 0.96%. As to `CCOC(=O)COc1ccc(S(=O)(=O)N2CCN(c3ccc(F)cc3)CC2)cc1`, the inhibition was 8.22%.

For the molecule `CN1CCN(C(=O)/C(=C\c2cccc([N+](=O)[O-])c2)NC(=O)c2cccs2)CC1`, the inhibition is -3.33%. Next, `COc1ccc(CN(C(=O)c2ccc3c(c2)OCCO3)C(C(=O)NC2CCCCC2)c2ccc3ncccc3c2)cc1` (configuration not stated): 67.9%; `O=C(NC1CCCCC1)C(c1ccc2ncccc2c1)N(Cc1ccc2c(c1)OCO2)C(=O)c1cccs1` (configuration not stated): 8.94%. As for `O=C(NC1CCCCC1)C(c1ccc2ncccc2c1)N(Cc1ccccc1)C(=O)c1cccs1` (configuration not stated), the figure is 40.5%.

With `O=C(NC1CCCCC1)C(c1ccc2ncccc2c1)N(Cc1ccco1)C(=O)c1ccc2c(c1)OCCO2` (configuration not stated), the inhibition is 13.5%. Take `Cn1c(SCC(=O)N/N=C/c2cccnc2)nnc1-c1ccccc1`: the inhibition is -5.36%. As for `Cc1ccc(C(=O)OCC(=O)NC(C)C)cc1S(=O)(=O)N1CCOCC1`, the figure is -1.79%. Next, `CN(Cc1ccccc1)S(=O)(=O)c1ccc(NC(=S)NC(=O)C(C)(C)C)cc1`: 9.18%. Next, `COc1cc(CN2CCCC(C(=O)c3ccc4c5c(cccc35)CC4)C2)cc(OC)c1O` (configuration not stated): -1.67%; `CC(C)c1[nH]nc2c1C(c1ccco1)C(C#N)=C(N)O2` (configuration not stated): -5.64%. Consider `O=C1CC(C(=O)O)C2(CCCC2)O1` (configuration not stated), for which the inhibition was 9.23%.

For the molecule `Cc1ccc(N(CC(=O)NC2CCCC2)C(=O)CCCC(=O)Nc2ccccn2)cc1C`, the inhibition was 10%. As for `COc1cnc(-c2ccccn2)nc1NC(C)C`, the figure is 75.4%.

As to `COc1ccccc1Sc1nc(-c2ccccc2)ncc1OC`, the inhibition is -2.36%.

Take `Clc1ccccc1Sc1ccc(-c2ccccn2)s1`: the inhibition was -5.02%.

Consider `O=C(O)c1cnc(-c2ccccc2)nc1Sc1ccccc1Cl`, for which the inhibition was 1.01%.
